We go through 39 molecules from PubChem BioAssay AID720517 (National Center for Advancing Translational Sciences (NCATS), 2013).

Molecules are shown by their SMILES. Results filed as inconclusive are left out. Entries that show only a call come without a potency. Activity calls are given as the source filed them. Calls follow the shape of the dose curve; as a rule, active = well fitted activation curve with a large enough effect; inconclusive = small, poorly fitted or top-dose-only effect; inactive = flat fitted curve, though single readings scatter.

This experiment is described as follows: qHTS for Inhibitors of Cell Surface uPA Generation: FP59 Counterscreen for Cherry-picked Compounds. Conditions: FP59 anthrax toxin cytotoxicity counterscreen, cells; series mostly up to 115 µM. For orientation: In qHTS, concentration-response curves come from the screen itself.
`C=CCc1cc(S(=O)(=O)c2ccc(O)c(CC=C)c2)ccc1O`: the Potency result is “inactive”.
For `Cc1nc(C(=O)N2CCC(n3nccc3NC(=O)Nc3ccccc3Cl)CC2)cs1` the value was “inactive”; for `Cc1ccc([C@H]2C(C(=O)O)=CC[C@@H](c3cccc(C)c3)N2S(=O)(=O)c2ccc(C)cc2)cc1`, “inactive”.
`O=C(CSc1ccc(Cl)cc1)N1CCCC1`: the Potency result is “inactive”.
The entry for `COc1ccc(CNC(=O)C2CCC(CNS(=O)(=O)c3ccc(C)cc3)CC2)cc1` (centres undefined) is “inactive”; for `O=C(Nc1cccc(-c2nn[nH]n2)c1)c1ccc(Cl)s1` it is “inactive”; for `CCn1c(SC(C)C(=O)NC2CCCC2)nc2cc(S(N)(=O)=O)ccc21` (centres undefined) it is “inactive”.
As to `CC1(C)CC(=O)C=C(c2ccc3ccccc3c2)C1`, the Potency result is “inactive”.
For `C=CCn1c(=O)c(C(=O)NCCc2ccc(Cl)cc2)c(O)c2cc(OC)c(OC)cc21` the value was “inactive”; for `CCc1cc(CC)c(/C=N/NC(N)=O)c(CC)c1`, “inactive”; for `Cc1nnc2ccc(-c3ccc(NS(=O)(=O)c4ccc(Cl)s4)cc3)nn12`, “inactive”.
Regarding `COc1ncnc(NS(=O)(=O)c2ccc(N)cc2)c1OC`, the Potency result was “inactive”.
For `COc1ccc(C(=O)N[C@H](C(=O)NCc2cccs2)C(C)C)cc1` the value was “inactive”; for `Cc1ccc(NC2CCCN(C(=O)Cc3nonc3C)C2)cc1C` (centres undefined), “inactive”.
Regarding `CCC(C)NC(=O)c1ccc2nc(-c3ccc(OC)c(OC)c3)c(-c3ccc(OC)c(OC)c3)nc2c1` (centres undefined), the Potency entry is “inactive”.
`CC(/C=C/C1(O)C(C)CC(O)CC1(C)C)OC1OC(CO)C(O)C(O)C1O` (centres undefined): the Potency result was “inactive”.
For `Cc1ccc(NC(=O)CC2OC(=O)c3ccccc32)cc1S(=O)(=O)N1CCOCC1` (centres undefined) the value was “inactive”; for `CC1CCCCN1C(=O)CSc1nc2ncccc2[nH]1` (centres undefined), “inactive”.
For `Cc1ccc(NC(=O)c2ccc(=O)[nH]n2)cc1S(=O)(=O)Nc1ccccc1Cl`, the Potency result is “inactive”.
As to `O=C(NCCc1ccccc1)C1CCC(=O)N(Cc2cccc(C(F)(F)F)c2)C1` (centres undefined), the Potency result was “inactive”.
`COc1ccc(-n2nc(C(=O)Nc3cc(OC)c(OC)c(OC)c3)c3ccccc3c2=O)c(OC)c1`: the Potency result is “inactive”.
As for `O=C(Cc1ccc(Cl)cc1)c1c[nH]c(C(=O)NCCCn2ccnc2)c1`, the Potency entry was “inactive”.
`O=C(c1ccco1)N1CCN(c2ncccn2)CC1`: the Potency entry is “inactive”.
As for `O=C(CNS(=O)(=O)c1ccc(F)cc1)Nc1ccccc1`, the Potency entry was “inactive”.
In the case of `C[C@H]1CN([C@@H](C)CO)C(=O)c2cccc(NC(=O)c3cnccn3)c2O[C@@H]1CN(C)S(=O)(=O)c1ccc(F)cc1`, the Potency result was “inactive”.
Regarding `COc1ccc(/C(N)=N/OC(=O)Cc2ccccc2OC)cc1`, the Potency result is “inactive”.
For `COc1cc(C2NC(=O)NC(C)=C2C(=O)OCC2CCCCC2)ccc1O` (centres undefined), the Potency result was “inactive”.
`O=C(N/N=C/c1cccnc1)c1ccccc1[N+](=O)[O-]`: the Potency entry was “inactive”.
`CC(C)Cn1cnc2c(N)nc3ccccc3c21`: the Potency result is “inactive”.
For the molecule `CCOC(=O)N1CCN(C(=O)c2ccc3c(c2)sc2nc(-c4ccc(OC)cc4)cn23)CC1`, the Potency result is “inactive”.
`Cc1ccc2cccc(OCCCOc3ccccc3CO)c2n1`: the Potency entry was “inactive”.
For `CC(=O)Nc1ccc(NC(=O)CCCCCN2C(=O)c3ccccc3C2=O)cc1`, the Potency entry is “inactive”.
On to `Cc1c(NC(=O)C(C)OC(=O)CCC2CCCC2)c(=O)n(-c2ccccc2)n1C` (centres undefined), for which the Potency entry is “inactive”.
For `COc1ccccc1C(=O)NCCC(=O)NCC(c1ccc(F)cc1)N1CCOCC1` (centres undefined), the Potency entry is “inactive”.
Turning to `O=C1CC(/C=C/c2ccc(Cl)cc2)=Nc2ccccc2N1`, the Potency result was “inactive”.
Regarding `CCC(=O)N1CCC(NC(=O)Nc2ccc(OC(F)(F)F)cc2)CC1`, the Potency entry is “inactive”.
For the molecule `Cc1cc2[nH]c(=O)c(=O)[nH]c2cc1S(=O)(=O)NC1CCC(C)CC1` (centres undefined), the Potency result is “inactive”.
For `CC(C)N1CCc2c(sc(NC(=O)CCc3ccccc3)c2C(N)=O)C1` the value was “inactive”; for `COC(=O)c1ccccc1NC(=O)Nc1nnc(N2CCCCC2C)s1` (centres undefined), “inactive”.
